# Several values for one entry are separate records, joined by “and”; a condition that tells them apart may be missing. Equal entries are not always repeated. Inconclusive results are not listed. Activity calls are given as the source filed them. Calls follow the shape of the dose curve; as a rule, active = well fitted curve in the direction sought with a large enough effect; inconclusive = small, poorly fitted or top-dose-only effect, or another doubt; inactive = no such curve, though single readings can be large; an effect the other way counts as inactive or inconclusive.
# What was measured:
# [1] = Viability qHTS for spleen associated tyrosine kinase inhibitor (SYKi) naive MV4-11 cells (AID 1963823); also: nearly all actives have a fitted effect of over 40% in size; also: potency is read from the fitted curve at half-maximal effect
# In short: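 Luminescence from CellTiter-Glo, developed 10 min at room temperature, gave viability of MV4-11 cells never exposed to SYK inhibitor. Cells (500/well) had been incubated with compounds for 72 hr under standard culture conditions.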
# [2] = Viability qHTS for spleen associated tyrosine kinase inhibitor (SYKi) drug resistant MV4-11 cells (AID 1963824); also: nearly all actives have a fitted effect of over 35% in size; also: potency is read from the fitted curve at half-maximal effect
# In short: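 SYK inhibitor-resistant MV4-11 AML cells, 500 per well, added to predispensed compounds and incubated 72 hr at 37 C, 5% CO2. Viability measured by CellTiter-Glo luminescence after 10 min at room temperature.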
# [3] = Cellular viability qHTS for adrenocortical cancer (ACC) cell line NCI-H295R (AID 1963990); also: nearly all actives have a fitted effect of over 60% in size; also: potency is read from the fitted curve at half-maximal effect
# In short: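 Compound titrations (up to 46 uM final) are applied to NCI-H295R cultures for 48 h at 37C. Viable cell number is estimated by CellTiter-Glo signal, normalised to DMSO and doxorubicin controls.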
# [4] = Quantitative highthroughput screen to assess conditional lethalithy of NOMO1 cells grown in RPMI1640 with untreated serum (RPMI+s) (AID 1963876); also: nearly all actives have a fitted effect of over 35% in size
# In short: (§1)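 Each medium arm—HPLM with 10% dialyzed FBS, or RPMI1640 with 5 mM glucose and 10% untreated or dialyzed FBS—was screened against an 11-point, 3-fold compound titration for 48 h at 37 °C, with CellTiter-Glo luminescence as endpoint.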
# [5] = Quantitative highthroughput screen to assess conditional lethalithy of NOMO1 cells grown in RPMI1640 with dialyzed fetal bovine serum (RPMI+ds) (AID 1963877); also: series mostly up to about 46 µM; nearly all actives have a fitted effect of over 30% in size
# In short: as §1
# [6] = Quantitative highthroughput screen to assess conditional lethalithy of NOMO1 cells grown in Human Plasma-Like Medium with dialyzed fetal bovine serum (HPLM+ds) (AID 1963878); also: nearly all actives have a fitted effect of over 35% in size
# In short: as §1
# [7] = Quantitative highthroughput screen to assess conditional lethalithy of P12 Ichikawa cells grown in Human Plasma-Like Medium with dialyzed fetal bovine serum (HPLM+ds) (AID 1963879); conditions: Potency: viability; also: series mostly up to about 46 µM; nearly all actives have a fitted effect of over 35% in size
# In short: as §1
# [8] = Quantitative highthroughput screen to assess conditional lethalithy of P12 Ichikawa cells grown in RPMI1640 with dialyzed fetal bovine serum (RPMI+ds) (AID 1963880); conditions: Potency: P12-Ichikawa viability; also: nearly all actives have a fitted effect of over 35% in size
# In short: as §1
# [9] = Quantitative highthroughput screen to assess conditional lethalithy of P12 Ichikawa cells grown in RPMI1640 with untreated serum (RPMI+s) (AID 1963881); conditions: Potency: viability
# In short: as §1
# [10] = Quantitative highthroughput screen to assess conditional lethalithy of SEM cells grown in Human Plasma-Like Medium with dialyzed fetal bovine serum (HPLM+ds) (AID 1963882)
# In short: as §1
# [11] = Quantitative highthroughput screen to assess conditional lethalithy of SEM cells grown in RPMI1640 with unreated serum (RPMI+s) (AID 1963883); also: nearly all actives have a fitted effect of over 35% in size
# In short: as §1
# [12] = Quantitative highthroughput screen to assess conditional lethalithy of SEM cells grown in RPMI1640 with dialyzed fetal bovine serum (RPMI+ds) (AID 1963884)
# In short: as §1
compound,measurement,setting,value
NS(=O)(=O)OC[C@@H]1C[C@@H](n2ccc3c(N[C@H]4CCc5ccccc54)ncnc32)C[C@@H]1O,Potency,[1],103 nM (active) and 164 nM (active)
same,Potency,[2],73.1 nM (active) and 82 nM (active) and 74.2 nM (active)
same,Potency,[3],708 nM (active)
Cc1[nH]c(/C=C2\C(=O)Nc3ccc(S(=O)(=O)Cc4c(Cl)cccc4Cl)cc32)c(C)c1C(=O)N1CCC[C@@H]1CN1CCCC1,Potency,[1],934 nM (active)
same,Potency,[2],1.86 µM (active)
same,Potency,[3],7080 nM (active)
COc1cc(-c2cc(-c3ccc(N4CCNCC4)cc3)cnc2C)cc(OC)c1OC,Potency,[1],7420 nM (active)
same,Potency,[2],8.33 µM (active)
same,Potency,[3],inactive
CC(C)[N+](C)(C)CC(O)COc1cccc2ccccc12 (centres undefined),Potency,[1],inactive
same,Potency,[2],inactive
same,Potency,[3],inactive
c1ccc(CNCc2ccc(CN3CCCNCCNCCCNCC3)cc2)nc1,Potency,[1],inactive
same,Potency,[2],inactive
same,Potency,[3],inactive
CC(=O)O[C@@]12CO[C@@H]1C[C@H](O)[C@@]1(C)C(=O)[C@H](O)C3=C(C)[C@@H](OC(=O)[C@H](O)[C@@H](NC(=O)OC(C)(C)C)c4ccccc4)C[C@@](O)([C@@H](OC(=O)c4ccccc4)[C@H]21)C3(C)C,Potency,[1],2.7 nM (active)
same,Potency,[2],0.0024 µM (active)
same,Potency,[3],41.1 nM (active)
CC(C)(C)c1cc(C=O)cc(C(C)(C)C)c1O,Potency,[1],inactive
same,Potency,[2],inactive
same,Potency,[3],inactive
Cc1ccc(Nc2ncc3c(n2)N(C)C(=O)N(c2cc(NC(=O)c4cccc(C(F)(F)F)c4)ccc2C)C3)cn1,Potency,[1],14.8 nM (active)
same,Potency,[2],0.013 µM (active)
same,Potency,[3],inactive
CCC(=O)NC[C@H](Cc1ccc(OCCc2nc(-c3ccccc3)oc2C)cc1)N/C(C)=C\C(=O)c1ccc(C(F)(F)F)cc1,Potency,[1],16600 nM (active)
same,Potency,[2],11.8 µM (active)
same,Potency,[3],inactive
CC(=O)N1c2ccc(-c3ccc(C(=O)O)cc3)cc2[C@H](Nc2ccc(Cl)cc2)C[C@@H]1C,Potency,[1],52.5 nM (active)
same,Potency,[2],0.059 µM (active)
same,Potency,[3],3980 nM (active)
COc1ccc2cc1Oc1ccc(cc1)C[C@H]1c3c(cc4c(c3Oc3cc5c(cc3OC)CCN(C)[C@@H]5C2)OCO4)CCN1C,Potency,[1],11900 nM (active)
same,Potency,[2],9.44 µM (active)
same,Potency,[3],18400 nM (active)
CCCCOc1ccc(C(=O)CCN2CCCCC2)cc1,Potency,[1],21100 nM (active)
same,Potency,[2],16.8 µM (active)
same,Potency,[3],8200 nM (active)
O=C(c1ccc(Nc2nc(C3CC3)cn3c(-c4cn[nH]c4)cnc23)c(F)c1)N1CCOCC1,Potency,[1],1050 nM (active)
same,Potency,[2],1.66 µM (active)
same,Potency,[3],7940 nM (active)
Cc1ccc(NS(=O)(=O)c2cccc(C#N)c2)c2[nH]cc(C#N)c12,Potency,[1],166 nM (active)
same,Potency,[2],0.235 µM (active)
same,Potency,[3],112 nM (active)
Cn1cc(-c2cnn3c(N)c(Br)c(C4CCCNC4)nc23)cn1 (centres undefined),Potency,[1],291 nM (active)
same,Potency,[2],0.461 µM (active)
same,Potency,[3],inactive
CCN1/C(=C/C=C/c2sc3ccccc3[n+]2CC)Sc2ccccc21,Potency,[1],18.4 nM (active)
same,Potency,[2],0.058 µM (active)
same,Potency,[3],10000 nM (active)
C[C@@H]1C[C@H](N)C[C@H](c2ccncc2NC(=O)c2ccc(F)c(-c3c(F)cccc3F)n2)C1,Potency,[1],1180 nM (active)
same,Potency,[2],2.63 µM (active)
same,Potency,[3],28200 nM (active)
CCOC(=O)[C@H](CCc1ccccc1)N[C@@H](C)C(=O)N(CC(=O)O)C1Cc2ccccc2C1,Potency,[1],inactive
same,Potency,[2],inactive
same,Potency,[3],inactive
C=CCNC1=C2CC(C)CC(OC)C(O)C(C)/C=C(\C)C(OC(N)=O)C(OC)/C=C/C=C(\C)C(=O)NC(=CC1=O)C2=O (centres undefined),Potency,[1],93.4 nM (active)
same,Potency,[2],0.332 µM (active)
same,Potency,[3],10000 nM (active)
CCC(=O)N1CCOc2c(cc(-c3cc(OC)cc(OC)c3)cc2C(=O)N[C@H]2CCCN(C)C2)C1,Potency,[1],16600 nM (active)
same,Potency,[2],9.34 µM (active)
same,Potency,[3],inactive
Cn1cc[nH]c1=S,Potency,[1],inactive
same,Potency,[2],inactive
same,Potency,[3],inactive
CN(Cc1ccc(/C=C/C(=O)NO)cc1)CC12CC3CC(CC(C3)C1)C2,Potency,[1],296 nM (active)
same,Potency,[2],0.235 µM (active)
same,Potency,[3],447 nM (active)
COC(=O)/C=C/C(=O)N(O)CCCCNCc1ccc(COC(=O)Nc2cccc3ccccc23)cc1,Potency,[1],7310 nM (active)
same,Potency,[2],6.51 µM (active)
same,Potency,[3],inactive
COc1cccc([C@@H](C)NCCCc2ccccc2Cl)c1,Potency,[1],14800 nM (active)
same,Potency,[4],inactive
same,Potency,[5],inactive
same,Potency,[6],inactive
same,Potency,[7],inactive
same,Potency,[8],inactive
same,Potency,[9],inactive
same,Potency,[10],inactive
same,Potency,[11],inactive
same,Potency,[12],inactive
